Measured values: PubChem BioAssay (Tox21)
A number with no mark means an inactive call. Inconclusive results are not listed. Entries that show only a call come without a potency. Calls of active or inactive are those of the source. Unless noted, calls follow the shape of the dose curve; as a rule, active = well fitted curve in the direction sought with a large enough effect in the repeat runs; inconclusive = weak or mixed curves; inactive = no such curve, though single readings can be large; an effect the other way counts as inactive or inconclusive.

Key:
[1] = qHTS assay to identify small molecule antagonists of the TGF-beta/Smad signaling pathway - cell viability counter screen (AID 1346824); also: nearly all actives have a fitted effect of over 50% in size
In short: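 SBE-bla HEK 293T cells were plated overnight at 37 C, then given compounds in DMSO plus TGF-beta1 (added as 0.25 ng/mL solution) for 5 hr. After the bla read, CellTiter-Glo was added to the same wells and luminescence read after 30 min at room temperature.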

[2] = qHTS assay to identify small molecule agonists of the TGF-beta/Smad signaling pathway - cell viability counter screen (AID 1346829); also: top concentration of the series differs between compounds; nearly all actives have a fitted effect of over 45% in size
In short: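 Tox21 qHTS format: SBE-bla HEK 293T cells treated with DMSO-dissolved compounds for 5 hr; CellTiter-Glo luminescence after 30 min at room temperature.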

[3] = Caspase-3/7 induction in HepG2 cells by small molecules, qHTS assay (AID 1346978); also: nearly all actives have a fitted effect of over 15% in size
In short: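 Wild-type HepG2 cells (2,000/well) were settled 5 h at 37 C, 5% CO2, then exposed to compounds in DMSO for 17 h. Caspase-3/7 activity was read by luminescence 30 min after adding Caspase-Glo 3/7 reagent at room temperature.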

[4] = Caspase-3/7 induction in CHO-K1 cells by small molecules, qHTS assay (AID 1346980); also: nearly all actives have a fitted effect of over 15% in size
In short: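 Wild-type cells were seeded at 1,500 per well and settled 5 hr at 37 C, 5% CO2, then exposed to DMSO-dissolved compounds for 17 hr. Caspase-Glo 3/7 reagent was added, and luminescence was read after 30min at room temperature.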

[5] = Caspase-3/7 induction in HepG2 cells by small molecules, qHTS cell viability counter screen (AID 1346981); also: nearly all actives have a fitted effect of over 30% in size; also: potency is read from the fitted curve at half-maximal effect
In short: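 In this quantitative HTS counter screen, compounds delivered in DMSO were left on unmodified HepG2 cells for 16 hr at 37 C. Viability was then determined fluorometrically with CellTiter-Fluor, in parallel with caspase-3/7 induction in the same wells.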

[6] = biological target: Nuclear receptor subfamily 1 group I member 2 (Homo sapiens) (UniProt O75469); test: Human pregnane X receptor (PXR) small molecule agonists, qHTS assay (AID 1346982); also: nearly all actives have a fitted effect of over 35% in size; also: potency is read from the fitted curve at half-maximal effect
In short: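 Reporter HepG2 cells expressing PXR-Luc are cultured in charcoal-stripped FBS (5%), treated with compounds for 24 hr at 37 C, and assayed by ONE-Glo luminescence after 30 min at room temperature.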

[7] = biological target: Cytochrome P450 2D6 (Homo sapiens) (UniProt P10635); test: Cytochrome P450 Family 2 Subfamily D Member 6 (CYP2D6) small molecule antagonists: luciferase reporter qHTS assay (AID 1671196); also: nearly all actives have a fitted effect of over 50% in size; also: potency is read from the fitted curve at half-maximal effect
In short: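 Test chemicals meet CYP2D6 plus proluciferin substrate (10 min, RT); NADPH regenerating solution then drives turnover for 1 h. Detection reagent halts the reaction; luminescence measured after 20 min.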

[8] = biological target: Cytochrome P450 1A2 (Homo sapiens) (UniProt P05177); test: Cytochrome P450 Family 1 Subfamily A Member 2 (CYP1A2) small molecule antagonists: luciferase reporter qHTS assay (AID 1671199); also: nearly all actives have a fitted effect of over 50% in size; also: potency is read from the fitted curve at half-maximal effect
In short: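 Steps: enzyme-substrate mix dispensed; test compounds and furafylline control pinned in; 10 min room temperature; NADPH regeneration solution added, 1 h; reaction stopped with luciferin detection reagent; luminescence read after 20 min.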

[9] = biological target: Voltage-gated inwardly rectifying potassium channel KCNH2 (Homo sapiens) (UniProt Q12809); test: Human Ether-a-go-go-Related Gene (hERG) channel small molecule antagonists: fluorescence cell-based qHTS assay (AID 1671200);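 also: hERG-expressing U2OS cells given a thallium stimulus after FluxOR II dye loading; series mostly up to about 77 µM; nearly all actives have a fitted effect of over 50% in size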
In short: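 Fluorescence at 540 nm emission (480 nm excitation) was recorded kinetically for 2 min at 1-second intervals once the thallium-containing stimulus reached cells previously loaded with FluxOR II dye.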

[10] = biological target: Cytochrome P450 3A4 (Homo sapiens) (UniProt P08684); test: Cytochrome P450 Family 3 Subfamily A Member 4 (CYP3A4) small molecule antagonists: luciferase reporter qHTS assay (AID 1671201)
In short: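 qHTS, 1536-well. CYP3A4 + proluciferin substrate, cpd 10 min RT → NADPH regen 1 h RT → detection reagent 20 min → luminescence (RLU). Ketoconazole positive control.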

[11] = Human pregnane X receptor (PXR) small molecule agonists, qHTS cell viability counter screen (AID 1346977); also: nearly all actives have a fitted effect of over 50% in size
In short: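 Cytotoxicity counter screen run in the same wells as the PXR luciferase assay, using PXR-Luc HepG2 cells in charcoal-stripped serum medium. Viability: CellTiter-Fluor fluorescence after 24hr compound treatment.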

[12] = biological target: Cytochrome P450 2C19 (Homo sapiens) (UniProt P33261); test: Cytochrome P450 Family 2 Subfamily C Member 19 (CYP2C19) small molecule antagonists: luciferase reporter qHTS assay (AID 1671197); also: series mostly up to about 120 µM; nearly all actives have a fitted effect of over 65% in size
In short: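 Relative luminescence units recorded 20 min after the detection reagent stopped a 1 h, 37C CYP2C19 reaction on proluciferin substrate, which was started by NADPH regeneration following 10 min room-temperature compound preincubation; ketoconazole positive control.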

[13] = biological target: Cytochrome P450 2C9 (Homo sapiens) (UniProt P11712); test: Cytochrome P450 Family 2 Subfamily C Member 9 (CYP2C9) small molecule antagonists: luciferase reporter qHTS assay (AID 1671198); also: nearly all actives have a fitted effect of over 50% in size; also: potency is read from the fitted curve at half-maximal effect
In short: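 CYP2C9 activity was measured with a P450-Glo proluciferin substrate. Enzyme–substrate mix was held with compound for 10 min at room temperature, then NADPH regeneration solution was added for 1 h at 37C. Luciferin product was read as luminescence.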

[14] = qHTS assay to identify small molecule agonists of the TGF-beta/Smad signaling pathway (AID 1346859; active = well fitted activation curve with a large enough effect in the signal ratio in the repeat runs, not every such curve was filed as active; the % refers to the signal ratio; also: series mostly up to about 77 µM)
In short: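 Reporter line: HEK 293T with stably integrated SBE-controlled beta-lactamase. Compound exposure lasts 5 hr at 37 C and 5% CO2; substrate loading follows for 2 hr at room temperature, with emission read at 460 and 530 nm.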

[15] = biological target: Thyrotropin-releasing hormone receptor (Homo sapiens) (UniProt P34981); test: qHTS assay to identify small molecule antagonists of the thyrotropin-releasing hormone receptor (TRHR) signaling pathway (AID 1346877; active = well fitted inhibition curve with a large enough effect in the repeat runs, not every such curve was filed as active; also: series mostly up to about 51 µM)
In short: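 Kinetic fluorescence (3 min, 1 s resolution) following stimulation with TRH at 1 nM final; HEK293 cells bearing human TRHR; 5 min compound preincubation at RT; concentration-response over 15 points, triplicates.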

[16] = biological target: Thyrotropin-releasing hormone receptor (Homo sapiens) (UniProt P34981); test: qHTS assay to identify small molecule agonists of the thyrotropin-releasing hormone receptor (TRHR) signaling pathway (AID 1346891; calls by dose curve;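 also: HEK293 cells expressing TRHR with calcium dye readout; series mostly up to about 58 µM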)
In short: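 Cells: TRHR-Hek293, seeded and incubated 18 h. Dye loading: 2 h at 37 °C. Compound added from DMSO stock by pin tool. Read-out: kinetic calcium fluorescence over 3 min.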

[17] = Caspase-3/7 induction in CHO-K1 cells by small molecules, qHTS cell viability counter screen (AID 1346979); also: nearly all actives have a fitted effect of over 35% in size
In short: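 Cytotoxicity counter screen run in parallel with the caspase-3/7 assay: CHO-K1 cells, 16hr compound treatment at 37C, then CellTiter-Fluor for 1hr before fluorescence reading.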

Cytochrome P450 2C9 (Homo sapiens), sequence (P11712 whole entry, looked up): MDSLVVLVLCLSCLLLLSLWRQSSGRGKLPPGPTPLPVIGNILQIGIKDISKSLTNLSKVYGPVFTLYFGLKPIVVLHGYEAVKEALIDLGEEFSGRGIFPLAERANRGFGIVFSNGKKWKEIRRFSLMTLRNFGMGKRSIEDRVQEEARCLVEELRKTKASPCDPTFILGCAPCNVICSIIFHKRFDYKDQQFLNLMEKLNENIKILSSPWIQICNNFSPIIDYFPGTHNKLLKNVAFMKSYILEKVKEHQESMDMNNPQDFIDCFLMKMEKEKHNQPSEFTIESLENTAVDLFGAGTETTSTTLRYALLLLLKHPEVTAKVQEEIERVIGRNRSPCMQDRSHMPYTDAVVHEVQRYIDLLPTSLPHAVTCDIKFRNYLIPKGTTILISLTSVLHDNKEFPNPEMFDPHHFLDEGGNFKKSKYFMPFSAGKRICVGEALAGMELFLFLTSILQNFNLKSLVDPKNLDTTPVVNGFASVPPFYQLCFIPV
Cytochrome P450 2C19 (Homo sapiens), sequence (P33261 whole entry, looked up): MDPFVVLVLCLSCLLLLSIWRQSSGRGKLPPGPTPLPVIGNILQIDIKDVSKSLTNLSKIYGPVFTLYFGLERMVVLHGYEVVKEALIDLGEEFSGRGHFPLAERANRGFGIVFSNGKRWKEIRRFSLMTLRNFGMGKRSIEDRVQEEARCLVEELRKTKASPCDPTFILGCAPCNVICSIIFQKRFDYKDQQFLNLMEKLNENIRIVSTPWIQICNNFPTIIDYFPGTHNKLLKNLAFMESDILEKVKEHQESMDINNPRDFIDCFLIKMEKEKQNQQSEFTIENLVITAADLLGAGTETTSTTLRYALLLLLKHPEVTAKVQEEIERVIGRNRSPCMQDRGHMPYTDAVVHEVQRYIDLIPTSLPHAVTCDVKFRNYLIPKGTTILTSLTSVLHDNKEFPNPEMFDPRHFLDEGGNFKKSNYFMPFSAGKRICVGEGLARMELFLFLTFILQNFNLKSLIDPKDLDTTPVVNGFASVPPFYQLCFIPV
Thyrotropin-releasing hormone receptor (Homo sapiens), sequence (P34981 whole entry, looked up): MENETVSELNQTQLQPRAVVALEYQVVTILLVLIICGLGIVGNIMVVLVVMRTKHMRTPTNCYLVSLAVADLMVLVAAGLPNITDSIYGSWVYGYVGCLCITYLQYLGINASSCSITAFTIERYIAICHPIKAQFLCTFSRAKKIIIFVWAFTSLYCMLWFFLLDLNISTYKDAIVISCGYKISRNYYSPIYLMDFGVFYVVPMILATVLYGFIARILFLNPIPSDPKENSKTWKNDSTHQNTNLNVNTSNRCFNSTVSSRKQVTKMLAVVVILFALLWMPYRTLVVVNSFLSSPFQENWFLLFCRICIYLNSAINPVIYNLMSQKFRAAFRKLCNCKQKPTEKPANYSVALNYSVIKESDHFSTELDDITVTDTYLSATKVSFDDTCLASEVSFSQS
Cytochrome P450 2D6 (Homo sapiens), sequence (P10635 whole entry, looked up): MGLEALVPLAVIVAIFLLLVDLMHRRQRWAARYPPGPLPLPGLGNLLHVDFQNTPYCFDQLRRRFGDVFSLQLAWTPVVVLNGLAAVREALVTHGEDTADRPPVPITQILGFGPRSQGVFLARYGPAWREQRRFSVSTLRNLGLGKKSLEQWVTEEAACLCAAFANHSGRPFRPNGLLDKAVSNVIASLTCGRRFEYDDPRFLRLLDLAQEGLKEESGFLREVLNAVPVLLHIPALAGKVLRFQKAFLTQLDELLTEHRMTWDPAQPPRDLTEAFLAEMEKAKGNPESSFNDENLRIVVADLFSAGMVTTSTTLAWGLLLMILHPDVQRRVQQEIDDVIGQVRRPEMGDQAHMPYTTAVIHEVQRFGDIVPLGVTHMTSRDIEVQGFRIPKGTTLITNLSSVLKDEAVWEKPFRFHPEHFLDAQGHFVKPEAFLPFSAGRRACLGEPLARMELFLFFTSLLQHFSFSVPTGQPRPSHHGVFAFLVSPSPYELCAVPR
Voltage-gated inwardly rectifying potassium channel KCNH2 (Homo sapiens), sequence (Q12809 whole entry, looked up): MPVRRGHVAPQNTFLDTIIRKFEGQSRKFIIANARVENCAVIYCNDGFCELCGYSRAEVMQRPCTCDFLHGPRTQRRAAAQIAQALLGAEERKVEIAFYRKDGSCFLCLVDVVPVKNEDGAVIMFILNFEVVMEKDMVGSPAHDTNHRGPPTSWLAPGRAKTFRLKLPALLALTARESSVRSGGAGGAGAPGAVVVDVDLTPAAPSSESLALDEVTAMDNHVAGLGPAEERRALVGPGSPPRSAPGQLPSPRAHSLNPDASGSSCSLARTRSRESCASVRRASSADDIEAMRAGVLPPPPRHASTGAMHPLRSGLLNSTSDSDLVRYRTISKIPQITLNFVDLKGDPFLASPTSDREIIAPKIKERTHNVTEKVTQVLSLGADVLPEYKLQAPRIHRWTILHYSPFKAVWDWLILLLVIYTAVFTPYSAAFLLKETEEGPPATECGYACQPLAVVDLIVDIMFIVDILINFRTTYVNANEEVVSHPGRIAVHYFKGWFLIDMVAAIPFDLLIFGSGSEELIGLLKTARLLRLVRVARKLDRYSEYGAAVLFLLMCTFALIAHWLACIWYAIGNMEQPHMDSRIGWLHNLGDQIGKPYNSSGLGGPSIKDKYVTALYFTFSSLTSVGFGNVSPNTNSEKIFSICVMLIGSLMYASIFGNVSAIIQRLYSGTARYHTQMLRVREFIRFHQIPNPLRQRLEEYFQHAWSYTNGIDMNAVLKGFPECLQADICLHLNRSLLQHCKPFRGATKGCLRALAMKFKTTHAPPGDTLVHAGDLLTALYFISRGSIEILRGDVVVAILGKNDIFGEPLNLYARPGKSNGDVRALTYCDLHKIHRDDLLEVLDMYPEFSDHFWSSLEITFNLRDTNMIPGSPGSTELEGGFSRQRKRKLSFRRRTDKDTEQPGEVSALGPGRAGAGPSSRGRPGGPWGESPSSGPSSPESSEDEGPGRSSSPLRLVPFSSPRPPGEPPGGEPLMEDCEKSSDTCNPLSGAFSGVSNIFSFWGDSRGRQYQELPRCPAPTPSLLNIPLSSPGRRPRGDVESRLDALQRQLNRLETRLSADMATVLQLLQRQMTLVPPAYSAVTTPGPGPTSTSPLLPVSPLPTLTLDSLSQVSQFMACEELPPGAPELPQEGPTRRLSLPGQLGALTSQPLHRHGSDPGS
Cytochrome P450 3A4 (Homo sapiens), sequence (P08684 whole entry, looked up): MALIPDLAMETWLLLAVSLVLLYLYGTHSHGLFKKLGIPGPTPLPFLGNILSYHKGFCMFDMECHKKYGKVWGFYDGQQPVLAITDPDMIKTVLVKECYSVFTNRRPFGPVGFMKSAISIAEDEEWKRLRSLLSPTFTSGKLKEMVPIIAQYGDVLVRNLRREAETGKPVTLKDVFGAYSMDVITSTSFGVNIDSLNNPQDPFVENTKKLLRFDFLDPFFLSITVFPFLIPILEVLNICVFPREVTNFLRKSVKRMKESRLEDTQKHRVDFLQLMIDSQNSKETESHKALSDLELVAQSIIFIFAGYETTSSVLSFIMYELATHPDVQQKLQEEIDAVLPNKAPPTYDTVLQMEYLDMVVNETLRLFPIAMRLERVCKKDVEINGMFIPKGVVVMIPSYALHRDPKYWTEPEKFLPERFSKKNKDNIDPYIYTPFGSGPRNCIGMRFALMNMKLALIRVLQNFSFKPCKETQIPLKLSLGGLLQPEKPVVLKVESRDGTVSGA
Nuclear receptor subfamily 1 group I member 2 (Homo sapiens), sequence (O75469 whole entry, looked up): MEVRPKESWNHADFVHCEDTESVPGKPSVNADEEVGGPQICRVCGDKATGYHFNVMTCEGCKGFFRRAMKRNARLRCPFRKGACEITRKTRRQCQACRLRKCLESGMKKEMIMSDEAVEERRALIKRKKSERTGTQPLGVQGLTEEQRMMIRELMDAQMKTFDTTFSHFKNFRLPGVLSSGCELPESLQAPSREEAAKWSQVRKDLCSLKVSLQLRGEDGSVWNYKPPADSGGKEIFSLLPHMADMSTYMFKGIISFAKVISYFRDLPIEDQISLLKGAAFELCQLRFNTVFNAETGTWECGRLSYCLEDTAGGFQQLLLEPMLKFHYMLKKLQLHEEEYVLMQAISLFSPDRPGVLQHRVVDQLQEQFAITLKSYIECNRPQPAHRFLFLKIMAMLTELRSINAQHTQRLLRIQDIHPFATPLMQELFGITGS
Cytochrome P450 1A2 (Homo sapiens), sequence (P05177 whole entry, looked up): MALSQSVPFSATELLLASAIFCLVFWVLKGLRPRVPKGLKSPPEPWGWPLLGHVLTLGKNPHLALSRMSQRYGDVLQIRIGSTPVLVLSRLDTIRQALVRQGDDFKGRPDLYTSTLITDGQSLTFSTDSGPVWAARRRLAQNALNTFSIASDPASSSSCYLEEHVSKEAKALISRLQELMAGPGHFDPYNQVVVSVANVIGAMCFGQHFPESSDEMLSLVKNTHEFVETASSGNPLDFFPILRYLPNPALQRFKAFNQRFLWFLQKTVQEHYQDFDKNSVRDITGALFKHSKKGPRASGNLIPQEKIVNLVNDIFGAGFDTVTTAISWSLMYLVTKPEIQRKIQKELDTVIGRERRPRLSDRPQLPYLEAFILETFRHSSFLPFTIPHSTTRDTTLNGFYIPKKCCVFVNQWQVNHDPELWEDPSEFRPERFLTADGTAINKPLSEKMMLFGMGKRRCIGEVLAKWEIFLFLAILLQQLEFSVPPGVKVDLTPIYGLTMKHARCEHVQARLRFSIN

Compound: CC1=NN(c2ccc(S(=O)(=O)O)cc2)C(=O)C1N=Nc1ccccc1 (stereo not given)
- outcome [1]: inactive
- outcome [2]: inactive
- outcome [3]: inactive
- outcome [4]: inactive
- Potency [5]: 61.1 µM (active)
- Potency [6]: inactive
- Potency [7]: inactive
- Potency [8]: inactive
- Potency [9]: inactive
- Potency [10]: inactive

Compound: CCOC(=O)OCC/C(SC(=O)OCC)=C(\C)N(C=O)Cc1cnc(C)nc1N
- outcome [1]: inactive
- outcome [2]: inactive
- Potency [11]: inactive
- outcome [3]: inactive
- outcome [4]: inactive
- Potency [5]: inactive
- Potency [6]: inactive
- Potency [7]: 2.45 µM (active)
- Potency [12]: inactive
- Potency [13]: inactive
- Potency [9]: inactive

Compound: NC(Cc1c[nH]c2ccccc12)C(=O)O (stereo not given)
- outcome [1]: inactive
- outcome [14]: inactive
- outcome [15]: inactive
- outcome [16]: inactive
- Potency [11]: inactive
- outcome [3]: inactive
- Potency [17]: inactive
- outcome [4]: inactive
- Potency [5]: inactive
- Potency [7]: 17.5 µM (active)
- Potency [13]: 31.1 µM (active)
- Potency [9]: inactive

Compound: CCOC(=O)CC#N
- outcome [1]: inactive
- outcome [14]: inactive
- outcome [15]: inactive
- outcome [16]: inactive
- Potency [11]: inactive
- outcome [3]: inactive
- Potency [17]: inactive
- outcome [4]: inactive
- Potency [5]: inactive
- Potency [9]: inactive
- Potency [10]: inactive

Compound: CCNC(=O)NCCCOc1cccc(CN2CCCCC2)c1
- outcome [1]: inactive
- outcome [2]: inactive
- outcome [15]: inactive
- outcome [16]: inactive
- Potency [11]: inactive
- outcome [3]: inactive
- outcome [4]: inactive
- Potency [5]: inactive
- Potency [6]: 29.8 µM (active)
- Potency [12]: inactive
- Potency [9]: inactive

Compound: CC(C)COC(=O)CCCCC(=O)OCC(C)C
- outcome [1]: inactive
- outcome [2]: inactive
- outcome [15]: inactive
- Potency [11]: inactive
- outcome [3]: inactive
- Potency [17]: inactive
- outcome [4]: inactive
- Potency [12]: inactive
- Potency [13]: 22.4 µM (active)
- Potency [8]: 39.9 µM (active)
- Potency [9]: inactive
- Potency [10]: inactive

Compound: O=C(COCCOCCOCC(=O)Nc1c(I)cc(I)c(C(=O)O)c1I)Nc1c(I)cc(I)c(C(=O)O)c1I
- outcome [1]: inactive
- outcome [14]: inactive
- outcome [15]: inactive
- outcome [16]: inactive
- Potency [11]: inactive
- outcome [3]: inactive
- Potency [17]: inactive
- outcome [4]: inactive
- Potency [5]: inactive
- Potency [6]: inactive
- Potency [13]: inactive
- Potency [8]: inactive
- Potency [9]: inactive
- Potency [10]: inactive

Compound: CO/N=C(/C(=O)N[C@@H]1C(=O)N2C(C(=O)O)=C(Cn3nnc(C)n3)CS[C@H]12)c1csc(N)n1
- outcome [1]: inactive
- outcome [2]: inactive
- outcome [15]: inactive
- outcome [16]: inactive
- Potency [11]: inactive
- outcome [3]: inactive
- Potency [17]: inactive
- outcome [4]: inactive
- Potency [6]: inactive
- Potency [7]: inactive
- Potency [12]: inactive
- Potency [13]: inactive
- Potency [8]: inactive
- Potency [9]: inactive
- Potency [10]: inactive

Compound: CCC(C)(CCC(C)C)C(=O)[O-].CCC(C)(CCC(C)C)C(=O)[O-].[Zn+2] (stereo not given)
- Potency [11]: inactive
- outcome [3]: inactive
- outcome [4]: inactive
- Potency [5]: inactive
- Potency [7]: inactive
- Potency [9]: inactive
- Potency [10]: inactive

Compound: Nc1ccc(C(=O)OCC(O)CO)cc1 (stereo not given)
- outcome [1]: inactive
- outcome [14]: inactive
- Potency [11]: inactive
- outcome [3]: inactive
- outcome [4]: inactive
- Potency [8]: 15.5 µM (active)
- Potency [9]: inactive
